VP16 counter: counter-screen for ROR gamma inhibitors: Gal4-VP16 reporter. Drosophila S2 Gal4-VP16 UAS-luciferase, luminescence, 20 h. Potency, µM (doses to about 53.6 µM), usual class: inhibitors. 3.5% of 310,000 active;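 note: Gal4-VP16 expression switched on by copper sulfate through the metallothionein promoter; nearly all actives have a fitted effect of over 50% in size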
NPSR antagonist: neuropeptide S receptor (human) antagonism, cAMP. Q6W5P4. CHO-NPSR cells, cAMP TR-FRET, antagonist mode. Potency, µM (doses to about 38.3 µM), actives largely listed as inhibitors. 1% of 220,000 active; note: nearly all actives have a fitted effect of over 50% in size
B2AR arrestin: agonists driving beta-arrestin recruitment to human beta2-adrenergic receptor; P07550; beta-arrestin recruitment to beta2AR, cell-based reporter; Potency, µM (titrated, usually from 46.1 µM), most hits filed as activators; 0.02% of 330,000 active; AID 492947; note: nearly all actives have a fitted effect of over 65% in size
RORg inh: ROR gamma (mouse) transcription inhibition; Drosophila S2 Gal4-RORgamma UAS-luciferase reporter, 20 h; AID 2551; Potency, µM (highest dose often 53.6 µM), hits mostly inhibitors; P51450; 5.4% of 310,000 active; note: nearly all actives have a fitted effect of over 60% in size
Target sequence (P51450 whole entry, looked up, the tested form may be a part): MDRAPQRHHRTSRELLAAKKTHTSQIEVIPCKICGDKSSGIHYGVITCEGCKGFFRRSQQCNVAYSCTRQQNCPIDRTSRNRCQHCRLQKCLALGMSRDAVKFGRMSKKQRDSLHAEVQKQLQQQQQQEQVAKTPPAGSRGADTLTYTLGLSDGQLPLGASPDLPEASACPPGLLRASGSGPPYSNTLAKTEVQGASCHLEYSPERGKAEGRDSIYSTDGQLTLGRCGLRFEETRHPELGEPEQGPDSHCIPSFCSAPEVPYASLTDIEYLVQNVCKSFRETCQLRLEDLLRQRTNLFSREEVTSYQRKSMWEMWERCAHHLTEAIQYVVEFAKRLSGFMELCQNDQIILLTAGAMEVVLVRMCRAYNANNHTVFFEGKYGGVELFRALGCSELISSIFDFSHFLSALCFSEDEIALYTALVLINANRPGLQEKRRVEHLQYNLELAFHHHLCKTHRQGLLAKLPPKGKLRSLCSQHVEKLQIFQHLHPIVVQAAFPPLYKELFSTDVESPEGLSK
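In this cell-based reporter format, copper sulfate (700 uM final) drives Gal4–ROR gamma fusion expression from a metallothionein promoter in Drosophila Schneider cells; compounds preincubated 1 hr, reporter read after 20 hr at ambient temperature.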
Of the large screens only hits and unclear results are named; the others gave an inactive call. Only some compounds are listed: those with a hit (about 5.7% of all), similar ones and a draw of the others. Calls come from the whole dose curve; as a rule, active = well fitted curve in the direction sought with a large enough effect; inconclusive = small, poorly fitted or top-dose-only effect, or another doubt; inactive = no such curve, though single readings can be large; an effect the other way counts as inactive or inconclusive.

COc1ccc(NC(=S)NCc2ccccc2Cl)c(OC)c1	VP16 counter 7.1µM, RORg inh 13µM (no result: NPSR antagonist)
Cc1occc1-c1nnc(SCC(=O)N2CCCC(C)C2)o1 (stereo unspecified)	none (no result: VP16 counter, NPSR antagonist, RORg inh)
CCOc1ccc2[nH]c(=O)c(=O)[nH]c2c1	none
O=C(NC(=S)Nc1ccccc1[N+](=O)[O-])c1cncc(Br)c1	VP16 counter 5.6µM, RORg inh 7.1µM (no result: NPSR antagonist)
O=C(N/N=C/c1ccc(-c2cccc(C(F)(F)F)c2)o1)c1ccccc1O	VP16 counter 0.56µM, RORg inh 0.28µM
O=C(O)c1cccc(NC(=S)N/N=C/c2ccccn2)c1	VP16 counter inconclusive, RORg inh 4.47µM
CCCn1c(NC(=O)c2cccc(C)c2C)nc2ccccc21	VP16 counter 2.2µM, RORg inh 2µM
S=C(Nc1ccccc1)Nc1ccccc1Br	RORg inh inconclusive
Oc1ccc(O)c2c1C1c3ccccc3C2c2ccccc21	VP16 counter 20µM, RORg inh 7.94µM (no result: NPSR antagonist)
COC(=O)N/N=C/c1cn(CCOc2ccccc2)c2ccccc12	RORg inh inconclusive
CCN(CC)S(=O)(=O)c1cccc(C(=O)N/N=C/c2ccccn2)c1	VP16 counter inconclusive, RORg inh 8.91µM
Cc1ccc(S(=O)(=O)COCCN2CCN(S(=O)(=O)c3ccc(C)cc3)CCC2=O)cc1	none (no result: NPSR antagonist, B2AR arrestin)
O=C(Nc1ccccc1)c1cn2ccccc2n1	VP16 counter 2.82µM, RORg inh inconclusive
CCCCCCCCCCCCC/C=C\[C@@H](O)[C@H](CO)NC(C)=O	none (no result: NPSR antagonist, B2AR arrestin)
C/C(=N\NC(=S)Nc1ccc(F)cc1)c1ccc2c(c1)OCCO2	VP16 counter 4µM, RORg inh 1.3µM
Cc1cc(OCc2n[nH]c(=S)n2-c2ccccc2)ccc1Cl	VP16 counter 3.5µM, RORg inh 2.5µM (no result: NPSR antagonist)
COc1ccc2[nH]cc(CCNC(=O)Nc3ccccc3C)c2c1	none (no result: NPSR antagonist)
O=c1c2cc(Cl)ccc2nc(-c2ccccc2Cl)n1O	VP16 counter 20µM, RORg inh inconclusive
CCN(Cc1ccccc1)C(=O)CS(=O)(=O)c1ccccc1	none
CCOc1ccc(/C=N\NC(=O)CC(=O)NCCc2ccccc2)cc1	none (no result: VP16 counter, NPSR antagonist, RORg inh)
COC(=O)c1nc(NC(=S)NC(=O)c2cccs2)sc1C	VP16 counter 4.47µM, RORg inh 3.98µM (no result: NPSR antagonist)
C[C@H]1O[C@@H](O[C@H]2[C@@H](O)C[C@H](O[C@H]3[C@@H](O)C[C@H](O[C@H]4CC[C@@]5(C)[C@H](CC[C@@H]6[C@@H]5C[C@@H](O)[C@]5(C)[C@@H](C7=CC(=O)OC7)CC[C@]65O)C4)O[C@@H]3C)O[C@@H]2C)C[C@H](O)[C@@H]1O	RORg inh 1.6µM
CSc1ncccc1C(=O)Nc1ncc(C)s1	RORg inh 11µM (no result: NPSR antagonist)
Cc1cc(C)n(CC2CC(=O)N(c3ccc(F)c(Cl)c3)C2=O)n1 (stereo unspecified)	RORg inh 14.1µM
COc1ncc2nc(CCc3ccccc3)c(=O)n(Cc3cccs3)c2n1	none (no result: NPSR antagonist, B2AR arrestin)
Cn1c(/C=N/Nc2nc3ccccc3[nH]2)nc2ccccc21	VP16 counter 13µM, RORg inh 4.5µM
CCOC(=O)c1c(NC(C)=O)sc(/C(C)=N/Nc2ccc(C(=O)O)cc2)c1C	VP16 counter inconclusive, RORg inh 11.2µM (no result: NPSR antagonist)
CCC(C)(C)c1ccc(OCCCC[n+]2ccccc2)c(C(C)(C)CC)c1	VP16 counter 18µM, NPSR antagonist inconclusive, RORg inh inconclusive
COc1ccc([C@H](C)NC[C@H](O)c2ccc(O)c(NC=O)c2)cc1	B2AR arrestin 17.8µM
O=C(COc1cccc2ccccc12)NNC(=O)c1cnccn1	VP16 counter inconclusive, RORg inh 12.6µM
Cc1ccc(-n2c(-c3ccncc3)n[nH]c2=S)c(C)c1	VP16 counter inconclusive, RORg inh 11µM
COc1ccc(-n2ncc3c(N4CCC(C)CC4)ncnc32)cc1	VP16 counter inconclusive, RORg inh 8.91µM (no result: NPSR antagonist)
COc1ccccc1/C=C/C=C1\Oc2c(ccc(O)c2CN2CCN(CCO)CC2)C1=O	none
O=C(Nc1cccc(-c2nc3ccccc3s2)c1)C1=COCCO1	none
Cc1cccc(N2C(=O)CC(Sc3nc(-c4ccccc4)c4cc(Cl)ccc4n3)C2=O)c1 (stereo unspecified)	VP16 counter inconclusive, RORg inh 2.8µM
CC12CCC=CC1C(c1ccc3ccccc3c1)N(Cc1ccccc1)C2=O (stereo unspecified)	RORg inh inconclusive (no result: NPSR antagonist, B2AR arrestin)
COC(=O)N1C(=O)[C@@](c2ccccc2)(C2CCCCC2)N1C(=O)OC	B2AR arrestin inconclusive, RORg inh 7.9µM (no result: NPSR antagonist)
Cn1cccc1C(=O)N1CCC2(CCCN(Cc3ccncc3)C2)CC1	none (no result: NPSR antagonist, B2AR arrestin)
Cc1ccc(NC(=S)NNC(=O)c2ccccc2OC(F)F)cc1	RORg inh inconclusive
C=CCn1c(CNc2ccccc2)nnc1SCC(=O)N/N=C/c1ccccc1O	VP16 counter 15.8µM, RORg inh 10µM
CC(=O)OCC(NC(=O)C1CCCN1C(=O)OC(C)(C)C)C1OC(n2cc(F)c(=O)[nH]c2=O)C(OC(C)=O)C1OC(C)=O (stereo unspecified)	none (no result: NPSR antagonist, B2AR arrestin)
Cc1nn(C)cc1/C=N/NC(=O)C1(O)c2ccccc2-c2ccccc21	VP16 counter 3.5µM
CC1CCN(c2ncnc3c2cnn3-c2ccccc2)CC1	VP16 counter inconclusive, RORg inh inconclusive
Cc1nc2cc(-c3ccc(Cl)cc3)nn2c(NCCN(C)C)c1C	VP16 counter 5.6µM, RORg inh 1.3µM
C=CCNC(=S)NNC(=O)c1ccc([N+](=O)[O-])cc1	VP16 counter inconclusive
CCC(C)c1ccc(NC(=S)NN2CCOCC2)cc1 (stereo unspecified)	VP16 counter 4.47µM, RORg inh 2.24µM
CCc1ccc(NC(=S)NC(=O)c2c(-c3ccccc3Cl)noc2C)cc1	VP16 counter inconclusive, RORg inh 2.5µM
COc1ccc(-c2cc(C(=O)N3CCCCCC3)no2)cc1	none (no result: NPSR antagonist)
CCc1nnc(NC(=O)c2cc(-c3ccccc3)nn2-c2ccccc2)s1	VP16 counter inconclusive, RORg inh 10µM
O=[N+]([O-])c1c(Nc2cccc(O)c2)cc(Cl)c2nonc12	VP16 counter inconclusive (no result: NPSR antagonist)
CO/N=C(\C)CCN1CCCCc2nc(C)c(C)cc21	none (no result: NPSR antagonist, B2AR arrestin)
O=C(CCCn1c(SCc2cc(=O)n3cc(Cl)ccc3n2)nc2ccccc2c1=O)NCC1CCCO1 (stereo unspecified)	none
CCOC(=O)C(C(=O)OCC)C(Nc1ccc(Br)cc1)c1ccccc1 (stereo unspecified)	VP16 counter inconclusive, RORg inh 11µM
CCOC(=O)N/N=C/c1cn(CCCOc2ccc(C)cc2)c2ccccc12	VP16 counter 1.8µM, RORg inh 1.4µM
O=C(N/N=C1/CCCc2ccccc21)c1cc([N+](=O)[O-])cc([N+](=O)[O-])c1	RORg inh 11.2µM
Cc1cc2occ(CC(=O)NC3=NCCS3)c2cc1C(C)C	VP16 counter 12.6µM
COCCCNC(=S)N1CCN(C(c2ccccc2)c2ccccc2)CC1	VP16 counter inconclusive, RORg inh 15.8µM (no result: NPSR antagonist)
COc1ccc(C(=O)N/N=C/c2c(CO)cnc(C)c2O)cc1	RORg inh inconclusive
CCC(CC)NC(=O)c1cc2c(C)nn(Cc3ccccc3Cl)c2s1	none
CCOC(=O)C1=C(COC(=O)C2CC(=O)N(c3ccc(C)cc3)C2)NC(=O)NC1C (stereo unspecified)	none (no result: VP16 counter, NPSR antagonist, RORg inh)
CC1=NN(c2nc(-c3ccc(C)cc3)cs2)C(=O)C1N=Nc1ccccc1O (stereo unspecified)	none
CCN1CCN(c2nc(-c3ccccn3)nc3ccccc23)CC1	none

Compound activity (PubChem BioAssay)
